Bioassay records as filed in PubChem BioAssay.
Gal4-VP16 FLuc = Gal4-VP16 reporter inhibition counter-screen | Drosophila S2 Gal4-VP16 UAS-luciferase, luminescence, 20 h | Potency, µM (titrated, usually from 53.6 µM), without a hit: top-dose activity, negative = inhibition, most hits filed as inhibitors | hit rate 3.5% among 310,000;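 further: Gal4-VP16 expression switched on by copper sulfate through the metallothionein promoter; potency means the concentration at half of the fitted maximal effect; nearly all actives have a fitted effect of over 50% in size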
DT40 TDP1 no CPT = qHTS for Inhibitors of human tyrosyl-DNA phosphodiesterase 1 (TDP1): qHTS in cells in absence of CPT; DT40 Tdp1-/- hTDP1 cells, no CPT, ATP luminescence, 48 h; Potency, µM (top dose mostly 46.2 µM), for the others: at the top dose activity change, negative = growth inhibition, hits mostly inhibitors; hit rate 15% among 420,000; AID 686978, 2013; further: potency means the concentration at half of the fitted maximal effect; nearly all actives have a fitted effect of over 55% in size
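Chicken DT40 Tdp1-/- cells complemented with human TDP1, screened without camptothecin (DMSO vehicle only), 400 cells/well. Compounds pin-transferred, cells incubated at 37 °C for at least 48 hr. Growth read as ATP-dependent luminescence (CellTiter-Glo, 30 min at RT).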
DT40 TDP1 CPT = DT40-hTDP1 cell growth loss with CPT. chicken DT40 Tdp1-/-;hTDP1 cells + 20 nM CPT, ATP luminescence, 48 h. Potency, µM (series often up to 46.2 µM), without a hit: at the highest dose activity change, negative = growth inhibition, usual class: inhibitors. hit rate 12% among 420,000. AID 686979; further: potency means the concentration at half of the fitted maximal effect; nearly all actives have a fitted effect of over 55% in size
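Chicken DT40 Tdp1-/- cells stably complemented with human TDP1 were seeded at 400 cells/well in medium containing 20 nM camptothecin, exposed to pin-transferred compounds, and grown at 37 °C for at least 48 hr. Viability was read as ATP luminescence.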
RORg inh = blocks mouse ROR gamma transcriptional activity; P51450; Drosophila S2 Gal4-RORgamma UAS-luciferase reporter, 20 h; Potency, µM (doses to about 53.6 µM), inactives show at the highest dose activity change, negative = inhibition, usual class: inhibitors; hit rate 5.4% among 310,000; further: potency means the concentration at half of the fitted maximal effect; nearly all actives have a fitted effect of over 60% in size
Target sequence (P51450 whole entry, looked up, the tested form may be a part): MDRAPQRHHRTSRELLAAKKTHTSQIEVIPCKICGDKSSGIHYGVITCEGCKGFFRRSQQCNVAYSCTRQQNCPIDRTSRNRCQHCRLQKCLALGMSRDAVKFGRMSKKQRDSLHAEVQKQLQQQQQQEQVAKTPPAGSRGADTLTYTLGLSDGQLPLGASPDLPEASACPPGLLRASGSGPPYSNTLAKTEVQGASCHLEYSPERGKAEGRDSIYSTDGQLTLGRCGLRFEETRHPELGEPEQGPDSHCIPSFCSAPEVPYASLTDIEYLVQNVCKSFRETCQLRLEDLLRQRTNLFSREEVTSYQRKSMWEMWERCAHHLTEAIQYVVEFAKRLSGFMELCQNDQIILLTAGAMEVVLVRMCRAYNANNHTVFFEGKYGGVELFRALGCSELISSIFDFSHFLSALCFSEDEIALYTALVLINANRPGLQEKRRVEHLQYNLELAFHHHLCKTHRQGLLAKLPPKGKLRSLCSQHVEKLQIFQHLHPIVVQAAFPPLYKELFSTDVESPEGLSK
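ROR gamma transcriptional activity was tracked as Gal4-UAS luciferase output in stably transfected Drosophila Schneider cells, with compound added 1 hr before 700 uM copper sulfate induction and a 20 hr ambient-temperature incubation.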
IL1B secr inh = inflammasome signaling inhibition, IL-1 beta readout | THP-1 LPS/ATP IL-1B secretion, AlphaLISA, 16 h; stronger effect = lower value | activity change, % at 57.5 µM | hit rate 4.7% among 360,000 | AID 743279; in the data active means activity change below about -50%; inconclusive means mostly about -30% to -49%
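Secreted IL-1B measured by AlphaLISA bead assay after 16 h compound exposure of THP-1 cells; compounds (final up to 57.5 uM) added 1 h before LPS (250 ng/mL) and ATP (1.25 mM) stimulation; lower signal means less secretion.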
ELG1 DNA repair = blocks ELG1-dependent DNA repair in HEK293T cells | HEK293T ELG1-luciferase reporter, luminescence, 16 h; DNA damage induced by 5-fluorouridine | Potency, µM (highest dose often 46.1 µM), inactives show at the highest dose activity change, negative = inhibition, usual class: inhibitors | hit rate 2.3% among 330,000 | AID 504467; further: potency means the concentration at half of the fitted maximal effect; nearly all actives have a fitted effect of over 55% in size
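Step one: seed 2,000 cells per well. Step two: pin-transfer compound or DMSO alongside 5-fluorouridine. Step three: incubate 16 hr, 37 °C, 5% CO2. Step four: add ONE-Glo, wait 30 min, read luminescence.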
* = called active by the depositor; ? = inconclusive; . = no result given; [ ] = remark or other dose. The list is not random: actives were taken first. Their share in the collection is about 21%. Unless noted, the call rests on the fitted dose curve; in most records, active means well fitted curve in the direction sought with a large enough effect; inconclusive means small, poorly fitted or top-dose-only effect, or another doubt; inactive means no such curve, though single readings can be large; an effect the other way counts as inactive or inconclusive. On the % scale 0 is the no-effect control and ±100 the full control effect.

SMILES	Gal4-VP16 FLuc	DT40 TDP1 no CPT	DT40 TDP1 CPT	RORg inh	IL1B secr inh	ELG1 DNA repair
COC(=O)NC(c1ccco1)C(C(C)=O)C(=O)OC (stereo not drawn)	-3%[10 µM]	.	.	10%[10 µM]	.	.
CCc1ccc(OCC(=O)Nc2ccc3c(c2)OCCO3)cc1	0%	-15%	-11%	11%	1	?
CCn1c(-c2ccccc2O)n[nH]c1=S	-26%	-8%	-27%	13µM*	21	12%
CCOC(=O)Cc1ccc(Nc2nc(NCc3ccccc3)nc3ccsc23)cc1	.	15µM*	23µM*	.	-3	.
Cc1cccc(N2C(=O)N3[C@H](c4ccc(Br)cc4)[C@@H]4C(=O)N(C(C)(C)C)C(=O)[C@@H]4[C@]3(C)C2=O)c1	0%	?	18µM*	9%	-5	-8%
CC(Oc1ccccc1)C(=O)N1CCc2ccccc2C1 (stereo not drawn)	-3%	-1%	?	-9%	0	3%
COc1ccc(C2=C(C)C(N3CCC(C(=O)Nc4cc(C)ccc4C)CC3)=NS2(=O)=O)cc1	.	-20%	-3%	.	.	.
COc1ccc(-c2c(C#Cc3ccsc3)c3cc(Br)ccc3n2C)cc1	.	21µM*	?	.	9	11%
CC(/C=C/c1ccco1)=N/NC(=O)c1ccccc1Cl	?	16µM*	23µM*	?	-22	?
CCCCOc1ccc(S(=O)(=O)NNC(=O)c2cc3ccccc3o2)cc1	-30%	?	?	-4%[10 µM]	5	-7%
Cc1cccc(N2CCN(C(=S)Nc3ccc4nc(N5CCN(C)CC5)cc(C)c4c3)CC2C)c1 (stereo not drawn)	?	21µM*	?	?	-72*	12%
COc1cc(OC)c(N(C)C(=O)C2CCCN(c3ncnc4c3nc3n4CCCCC3)C2)cc1Cl (stereo not drawn)	.	21µM*	?	.	.	.
COc1ccc(/C=C/C(=O)Nc2ccccc2C)cc1S(=O)(=O)N1CCOCC1	-1%	-26%	?	21%	-24	?
Cc1ccc(CNC(=O)C2CCCN(Cc3nc(-c4cccc(C)c4)oc3C)C2)cc1 (stereo not drawn)	.	?	18µM*	.	.	.
c1ccc(OCc2nc3ccccc3[nH]2)cc1	-18%	-23%	?	69%	10	?
CCOCCn1ccc2c(OCC(=O)Nc3cc(C)cc(C)c3)cccc2c1=O	.	?	-30%	.	.	.
CCn1c(SCC(=O)NCc2ccco2)nnc1-c1cccs1	?	-5%	1%	11µM*	19	0%
CNS(=O)(=O)c1cccc(C(=O)OCC(=O)NC(C)CCc2ccccc2)c1 (stereo not drawn)	5%	-19%	-8%	19%	15	-13%
CSc1cccc(NC(=S)N(CCC(C)C)C2CCN(C(C)C)CC2)c1	?	-20%	-8%	13µM*	-25	3%
COc1ccc(C)cc1NS(=O)(=O)c1ccc2c(c1)[C@H]1C=CC[C@H]1[C@@H](c1cccc(Cl)c1)N2	.	21µM*	13µM*	.	.	.
Nc1ncncc1-c1ccccc1Cl	.	?	3%	.	-5	.
CCOc1ccc(NC(=O)C2CCN(C(=O)N3CC(C)Oc4ccc(Cl)cc43)CC2)cc1 (stereo not drawn)	.	15µM*	23µM*	.	.	.
Fc1ccccc1CNC(=S)NCc1ccc(Cl)cc1	?	-20%	-11%	7.9µM*	13	-19%
O=c1c2cc(Cl)ccc2[nH]c(=S)n1Cc1ccccn1	3.2µM*	?	18µM*	2.2µM*	23	?
O=C(NCc1cccnc1)c1cccc(S(=O)(=O)Nc2ccc(F)cc2)c1	.	?	?	.	12	-7%
SMILES	Gal4-VP16 FLuc	DT40 TDP1 no CPT	DT40 TDP1 CPT	RORg inh	IL1B secr inh	ELG1 DNA repair
Cc1cccc(CNC(=O)C2CCN(S(=O)(=O)c3ccc4c(c3)CCCN4C(=O)C3CCC3)CC2)c1	.	8.2µM*	13µM*	.	.	.
O=C(CCSc1ccc(Br)cc1)c1ccc(O)cc1	-7%	4.1µM*	3.7µM*	-20%	-25	-10%
COc1ccc(NC(=O)CN2CCc3ccccc3C2)cc1S(=O)(=O)N1CCOCC1	3%	-6%	-11%	30%	20	6%
O=C(COc1ccc(F)cc1)Nc1ccc2nc(SCC(=O)N3CCCC3)sc2c1	.	23µM*	12µM*	.	.	.
COc1ccc(N2CC(NC(=O)COc3ccccc3C)CC2=O)cc1OC (stereo not drawn)	.	?	-5%	.	.	.
O=C(Nc1cc(Cl)ccc1-n1cncn1)c1ccco1	.	11%	-6%	.	-9	.
Cc1occc1-c1nnc(SCC(=O)NCCc2ccccc2)n1Cc1ccccc1	2%	21µM*	?	29%	?	-24%
COc1cc(CNc2ncnc3c2ncn3[C@H]2CN(Cc3ccc4c(c3)OCO4)C[C@@H](CO)O2)cc(OC)c1OC	.	?	?	.	23	.
CC1C(=O)N(Cc2cn(Cc3ccco3)nn2)CCS(=O)(=O)N1Cc1ccc(-c2ccc(Cl)c(Cl)c2)cc1 (stereo not drawn)	.	8.2µM*	15µM*	.	-51*	.
N#Cc1ccc(-c2csc(NNC(=O)c3ccccc3)n2)cc1	?	?	?	11µM*	-2	?
Cc1cccc(NC(=S)NNC(=O)c2cccc([N+](=O)[O-])c2)c1	-13%	-22%	-15%	-32%	5	-6%
COc1cccc(CNc2nc3cc(-c4cscc4C)sc3c(=O)n2C)c1	.	21µM*	?	.	-57*	.
N#Cc1ccc(CN2CC3(CCN(C(=O)c4ccncc4)CC3)C2)cc1	-1%	-14%	9%	-11%	.	.
CC1CCc2c(sc(NC(=O)c3cc4nc(-c5ccc(Cl)cc5)cc(C(F)(F)F)n4n3)c2C#N)C1 (stereo not drawn)	.	-29%	-19%	.	.	.
Cc1ccc(OCc2nc(-c3ccccn3)no2)c(Br)c1	?	-18%	-28%	?	-7	?
COc1ccc(-c2ccc(CN3C(C(C)C)C(=O)N(Cc4cn(Cc5ccco5)nn4)CCS3(=O)=O)cc2)cc1OC (stereo not drawn)	.	?	?	.	12	.
